Calls of active or inactive are those of the source.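 The calls were made as follows, unless noted: active = fluorescence slope after compound addition differing from the mean of all screened samples at 99.7% confidence, in either direction; inactive = the rest.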
Assays:
[1] = inhibitors of TNFa-induced NFkB p65 translocation, primary screen, imaging, HUVEC, MLSMR starter and 10KST1 sets (AID 438;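 active = inhibition above 20% together with a positive visual image hit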;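 also: compound added about 3h40 before a 20 min TNFalpha stimulation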;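 as to inhibition: signal is the nuclear over cytoplasmic p65 intensity ratio per well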); conditions: HUVEC TNFa-induced p65 nuclear translocation; cell count: measured here: nuclei count (cytotoxicity indicator), at 2.08 µM; inhibition: at 2 µM, stronger effect = higher value, 0% TNFa-plus-vehicle, 100% no-TNFa wells
[2] = inhibitors of mutant huntingtin aggregation, primary screen, imaging, exon1htt(103Q)mCFP cells, high-content imaging (AID 483;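 active = visual image review flags a hit and inhibition of aggregation exceeds 20%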;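 also: compound exposure lasted 3 days before fixation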;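 as to nuclei count: percent of the per-plate median nuclei count of sample wells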); conditions: exon1htt(103Q)mCFP cell line, aggregate imaging, at 2 µM; inhibition of aggregation: stronger effect = higher value; nuclei count: measured here: cell count, toxicity
[3] = inhibitors of E-selectin induction by TNFa, primary screen, imaging, HUVEC, immunofluorescence, MLSMR starter and 10KST1 sets (AID 487;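 active = visually confirmed hit in the image check and inhibition above 20%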;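 as to inhibition: signal is fraction of cell area covered by stained E-selectin grains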;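 as to nuclei count: 100% = median nuclei count of all wells on the same plate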); conditions: HUVEC TNFalpha-induced E-selectin immunofluorescence imaging, at 2 µM; inhibition: stronger effect = higher value; nuclei count: measured here: cell number, toxicity
[4] = target: Voltage-gated potassium channel subunit beta-2 (Rattus norvegicus) (UniProt P62483); test: KvBeta enzyme negative modulators, primary screen, biochemical, NADPH fluorescence (AID 622;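 active = fluorescence slope higher than the sample average by over 3 SD, cut at about -0.22 in these data, passing the limit was not always enough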;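 also: slope of raw intensity against log time taken from 70 to 1610 s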); conditions: recombinant KvBeta, 4-cyanobenzaldehyde reduction, at 10 µM, stronger effect = higher value
[5] = target: Voltage-gated potassium channel subunit beta-2 (Rattus norvegicus) (UniProt P62483); test: KvBeta positive modulators, primary screen, biochemical, NADPH fluorescence (AID 623;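 active = NADPH fluorescence slope more negative than the mean of all samples by about 3 SD, 99.7% confidence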;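 also: fluorescence intensity change per second fitted from 20 to 320 s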); conditions: Recombinant KvBeta, NADPH fluorescence decrease slope, 10 min; at 10 µM; stronger effect = lower value
[6] = target: Alpha-2C adrenergic receptor (Homo sapiens) (UniProt P18825); test: modulators of alpha2C/GIRK thallium flux, primary screen, cell-based, HEK293 alpha2C/GIRK1/2 (AID 624); conditions: thallium flux BTC fluorescence, at 10 µM, actives lie on both sides;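 also: slope of fluorescence ratio to pre-addition baseline per second over 15 to 24 s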
[7] = inhibitors of Sendai virus-induced IRF3 signaling, primary screen, TLR/RLR signaling modifier project, cell-based, Sendai virus stimulus, luciferase, 10K MLSCN set (AID 602276;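 active = inhibition at or above 50% at 10 µM; inactive = inhibition below 50%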;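 also: firefly luciferase from ISG56 promoter only with Renilla not read in this screen; 0% = Sendai virus plus DMSO and 100% = medium plus DMSO without virus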); conditions: HEK293 RL24 IRF3 luciferase reporter, at 10 µM, stronger effect = higher value
[8] = inhibitors of poly I:C-induced TLR3 signaling, primary screen, cell-based, poly I:C stimulus, luciferase, 10K MLSCN set (AID 602277;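 active = inhibition of the reporter signal at or above 50%; inactive = inhibition below 50%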); conditions: HEK293-TLR3 RL24 IRF3 luciferase reporter, at 10 µM, stronger effect = higher value

Voltage-gated potassium channel subunit beta-2 (Rattus norvegicus), sequence (P62483 whole entry, looked up): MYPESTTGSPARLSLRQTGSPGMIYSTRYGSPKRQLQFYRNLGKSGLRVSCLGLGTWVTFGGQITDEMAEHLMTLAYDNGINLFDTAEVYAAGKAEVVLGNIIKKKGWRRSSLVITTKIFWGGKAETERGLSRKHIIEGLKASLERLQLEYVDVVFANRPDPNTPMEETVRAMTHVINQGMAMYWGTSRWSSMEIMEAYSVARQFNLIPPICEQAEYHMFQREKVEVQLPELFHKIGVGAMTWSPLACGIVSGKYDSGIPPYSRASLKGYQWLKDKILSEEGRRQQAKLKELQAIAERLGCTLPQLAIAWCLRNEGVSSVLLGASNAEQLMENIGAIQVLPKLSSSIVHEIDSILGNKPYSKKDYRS
Alpha-2C adrenergic receptor (Homo sapiens), sequence (P18825 whole entry, looked up): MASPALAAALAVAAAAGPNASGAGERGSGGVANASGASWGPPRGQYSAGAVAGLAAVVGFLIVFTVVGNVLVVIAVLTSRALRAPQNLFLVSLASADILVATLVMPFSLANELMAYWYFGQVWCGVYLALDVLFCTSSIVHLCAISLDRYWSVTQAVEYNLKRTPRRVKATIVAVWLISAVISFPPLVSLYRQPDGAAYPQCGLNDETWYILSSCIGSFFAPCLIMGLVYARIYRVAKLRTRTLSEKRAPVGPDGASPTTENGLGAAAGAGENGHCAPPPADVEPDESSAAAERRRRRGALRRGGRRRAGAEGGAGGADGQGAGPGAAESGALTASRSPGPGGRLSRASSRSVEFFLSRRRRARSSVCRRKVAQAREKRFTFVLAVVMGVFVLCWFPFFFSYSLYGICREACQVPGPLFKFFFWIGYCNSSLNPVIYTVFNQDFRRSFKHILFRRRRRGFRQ

Compound | cell count [1] | inhibition [1] | inhibition of aggregation [2] | nuclei count [2] | inhibition [3] | nuclei count [3] | fluorescence slope [4] | NADPH fluorescence slope [5] | slope [6] | inhibition [7] | inhibition [8]
O=C(CN1C(=O)COc2ccccc21)N(Cc1cccnc1)Cc1ccccc1F | 661 | -2.9% (inactive) | -5.5% (inactive) | 77.4% | -6.3% (inactive) | 106% | -0.324 (inactive) | -5.8e-05 (inactive) | 0.00465 (inactive) | 15.9% (inactive) | 32.6% (inactive)
Cc1ccc(NC(=O)CSc2nnc(-c3ccccn3)n2C)cc1 | 644 | 14.4% (inactive) | 6.7% (inactive) | 92.4% | 0.6% (inactive) | 111% | -0.418 (inactive) | -2.7e-05 (inactive) | 0.00462 (inactive) | 0.794% (inactive) | -5.25% (inactive)
O=c1c[n+]([O-])c2ccccc2n1OCc1c(F)cccc1F | 744 | -6% (inactive) | -13.7% (inactive) | 87.6% | -236% (inactive) | 110% | -0.425 (inactive) | -2.4e-05 (inactive) | 0.00594 (inactive) | 18% (inactive) | 24.8% (inactive)
Cn1c(NC(=O)c2ccccc2NC(=O)C(C)(C)C)nc2ccccc21 | 704 | -3.2% (inactive) | 11.9% (inactive) | 98.3% | -10.7% (inactive) | 126% | -0.163 (active) | 5.8e-06 (inactive) | 0.00774 (inactive) | 1.78% (inactive) | -25.9% (inactive)
COc1ccc(-c2nnc(SCC(=O)Nc3ccc(Cl)cc3)n2C)cc1 | 327 | -5.5% (inactive) | -26.9% (inactive) | 139% | -77.8% (inactive) | 122% | -0.462 (inactive) | 3.4e-05 (inactive) | 0.00817 (inactive) | -16% (inactive) | -1.71% (inactive)
O=C1OC2(c3ccccc3)C3CCCC2C13 | 340 | -1.1% (inactive) | 7.7% (inactive) | 94.1% | 5.3% (inactive) | 107% | -0.548 (inactive) | -7.3e-05 (inactive) | 0.00538 (inactive) | 16% (inactive) | 15.6% (inactive)
COc1cc(OC)c(C2N(C)c3ccccc3N2C)cc1OC | 403 | 1.7% (inactive) | -0.8% (inactive) | 111% | -64.6% (inactive) | 105% | -0.502 (inactive) | -1.1e-05 (inactive) | 0.00623 (inactive) | -3.76% (inactive) | 26.3% (inactive)
CCC(C)NC(=O)C1c2cc(OC)c(OC)cc2C(=O)N(C)C1c1ccc(OC)cc1 (centres undefined) | 455 | -0.3% (inactive) | 7.3% (inactive) | 100% | 43.7% (inactive) | 52.6% | -0.539 (inactive) | -8.1e-06 (inactive) | 0.00537 (inactive) | -0.973% (inactive) | 2.51% (inactive)
O=C(NCC(F)(F)F)Nc1cccnc1 | 309 | 6.5% (inactive) | -5.6% (inactive) | 100% | -117% (inactive) | 119% | -0.318 (inactive) | -5.2e-05 (inactive) | 0.00372 (inactive) | -2.55% (inactive) | 3.81% (inactive)

— PubChem BioAssay
